Experimental data reported in PubChem BioAssay AID1347385 (Zoeller Lab, School of Medicine, Boston University, 2020).
Hit rate of the full screen: of about 20,000 compounds, about 85 (0.4%) were called active.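 The calls were made as follows: active = cell survival signal 2 SD away from solvent-only control wells, confirmed on one or two retests; inactive = the rest.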 The full list was thinned out, with actives kept by preference.

Assay: phospholipid synthesis inhibitors, CHO cells, primary screen, ZR-82 cells, Enamine library, screen 3 (AID 1347385);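 also: 3 h compound exposure then viability read about one day after UV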
Conditions: ZR-82 CHO cells, pyrene fatty acid UV survival, CellTiter Blue, peroxisome-deficient CHO-K1 mutant line, plus DGAT-1, DGAT-2 and ACAT inhibitors; at 10 µM unless noted

Structure (SMILES) | outcome
CCOC(=O)c1c(C)[nH]c(C(=O)Cn2ncc(Cl)c(Cl)c2=O)c1C | inactive
C(=N\n1c(-c2ccco2)csc1=NC1CCCCC1)/c1ccccn1 | inactive [setting not given]
O=P1(Nc2cc(C(F)(F)F)ccc2Cl)C=C(c2ccccc2)OC(c2ccccc2)=C1 | inactive
Cc1cc(C(=O)C(C)n2cnc3c2c(=O)n(C)c(=O)n3C)c(C)n1Cc1ccco1 (configuration not stated) | inactive
O=C(CSc1nc2ccccc2nc1SCC(=O)c1cc2ccccc2o1)c1cc2ccccc2o1 | inactive
O=C(NC1=NCCS1)C1CC2CCCC(C1)C2=O (configuration not stated) | inactive
Fc1ccc(-n2c(-c3ccc(Cl)cc3Cl)n[nH]c2=S)cc1Cl | inactive
COC(CNc1ncnc2sc3c(c12)CCC3)OC | inactive
Clc1ccc2c(NN=C3c4ccccc4-c4ccccc43)ccnc2c1 | active
c1ccc(OCc2nc(-c3ccccn3)n[nH]2)cc1 | inactive
C=CCN=c1scc(-c2ccc(OC)cc2)n1/N=C/c1ccc(OC(F)F)cc1 | inactive [setting not given]
NC(=S)c1cccc(Br)c1 | inactive
CC(C)CC(C(=O)NNC(=O)c1ccco1)N1C(=O)C2CC=CCC2C1=O (configuration not stated) | inactive
COc1cc(S(=O)(=O)n2c([N+](=O)[O-])cnc2C)ccc1Br | inactive
CCNC(=S)N1CCN(S(=O)(=O)c2ccc(Cl)s2)CC1 | inactive
Cc1sc2ncnc(SCC(=O)c3c(N)n(CC(C)C)c(=O)n(C)c3=O)c2c1C | inactive
O=c1oc2ccccc2c(O)c1C=Nc1ccccc1Br | inactive
O=C(COc1ncnc2sc3c(c12)CCC3)c1ccc(Cl)s1 | inactive
c1ccc(CCc2nc(-c3ccncc3)no2)cc1 | inactive
FC(F)(F)C(=NCc1ccco1)NC1(C(Cl)(Cl)Cl)Oc2ccccc2O1 | inactive
COc1cc(NC(=S)Nc2ccc(SC(F)F)cc2)cc(OC)c1OC | inactive
COC(=O)c1noc(C(=O)OC)c1O | inactive
C=CCOc1c(Cl)cc(S(=O)(=O)c2cc(Cl)c(O)c(Cl)c2)cc1Cl | inactive
O=C(O)c1sc2cc(F)ccc2c1Cl | inactive

Structure (SMILES) | outcome
Fc1ccc(-c2nnc(-c3nnc(-c4ccc(F)cc4)c(-c4ccccc4)n3)nc2-c2ccccc2)cc1 | inactive
CCOC(=O)c1c(C)[nH]c(C(=O)OCC(=O)C(C)(C)C)c1C | inactive
O=[N+]([O-])c1cc(CN2CCOCC2)c2c(c1)OCOC2 | inactive
CCOC(=O)c1c(-c2ccc(C)o2)csc1N=Cc1c(O)[nH]c(=S)[nH]c1=O | inactive
Cn1/c(=N/N=C/C(Cl)=C/c2ccccc2)sc2ccccc21 | inactive [setting not given]
Fc1ccc(NC(=S)Nc2ccc(SC(F)F)cc2)cc1Cl | active
O=C(CSc1nc2sc3c(c2c(=O)n1C1CCCC1)CCCC3)N1CCCC1 | inactive
Cc1nc(SCC(=O)N2CCNC2=O)n(CC(C)C)c1C | inactive
Clc1cc(Cl)c(N/N=C/c2cn(-c3ccccc3)nc2-c2cc3ccccc3o2)c(Cl)c1 | inactive [setting not given]
CC(C)CC(NC(=O)NC1CCCCC1)C(=O)O (configuration not stated) | inactive
O=[N+]([O-])c1ccc(N=P(c2cccc3ccccc23)(c2cccc3ccccc23)N2CCOCC2)c(Br)c1 | inactive
O=[N+]([O-])c1ccc(NC(=S)N=C2c3ccccc3CN2c2ccc(Cl)cc2)cc1 | inactive
FC(F)Oc1ccc(C2Oc3ccccc3C3CC(c4ccccc4)=NN32)cc1 (configuration not stated) | inactive
O=[N+]([O-])/C(CN1CCOCC1)=C1/CCCN1 | inactive
Cc1cc2ncn(Cc3ccc(C(C)C)cc3)c2cc1C | inactive
Nc1ccc([N+](=O)[O-])c(OC(F)F)c1 | inactive
c1nc(N2CCN(c3ncnc4sc5c(c34)CCCC5)CC2)c2c3c(sc2n1)CCCC3 | inactive
c1ccc(C2=NNC(c3ccccc3)C2)cc1 (configuration not stated) | inactive
CN(C)/N=C/C=C1\CCC/C(=C\c2cc(Br)cs2)C1=O | inactive [setting not given]
O=S(=O)(c1ccc(F)cc1F)N1c2cccc3cccc(c23)S1(=O)=O | inactive
NC1=NC(=O)/C(=C\c2ccc3c(c2)OCO3)S1 | inactive
Clc1ccc2nc(N/N=C/c3cccc4nccnc34)nc(-c3ccccc3)c2c1 | inactive [setting not given]
O=C1CSC2=NCN(c3ccccc3)CN12 | inactive
CCCCn1c(N)c(N(Cc2ccco2)C(=O)Cn2cnnn2)c(=O)[nH]c1=O | inactive

Structure (SMILES) | outcome
Ic1ccc2c(c1)Cc1ccccc1-2 | inactive
O=C(C1CCCCC1)N1N=C2/C(=C/c3ccco3)CCCC2C1c1ccco1 (configuration not stated) | inactive
O=[N+]([O-])c1cc(S(=O)(=O)Nc2ccc(Cl)c(S(=O)(=O)N3CCOCC3)c2)ccc1Cl | inactive
O=S(=O)(Nc1cc(S(=O)(=O)N2CCOCC2)ccc1N1CCCC1)c1cccs1 | inactive
O=C1NC(c2ccc3c(c2)OCO3)C(C(=O)c2ccccc2)C(O)(C(F)(F)F)N1 (configuration not stated) | inactive
Cc1cc(C)nc(SCc2cn3c(C)cc(C)nc3n2)n1 | inactive
CCOc1cc(C)c(S(=O)(=O)N2CCCC2)cc1C(C)C | inactive
O=C(O)CCN1C(=O)C2CC=CCC2C1=O (configuration not stated) | inactive
CCCSc1nsc(N)n1 | inactive
O=S1(=O)CCC(N(Cc2ccco2)S(=O)(=O)c2ccc(S(=O)(=O)N3CCCC3)cc2)C1 (configuration not stated) | inactive
O=C(Nc1ccccc1)Nc1ccc(Cl)c(Cl)c1 | active
Nc1c(C(=O)CSc2cc(F)ccc2F)c(=O)[nH]c(=O)n1C1CC1 | inactive
CC(C)(C)C1CCC(C(=O)OCC(=O)c2ccc(Cl)s2)CC1 (configuration not stated) | inactive
CCN(CC)c1ccc([P+](CC)(c2ccc(N(CC)CC)cc2)c2ccc(N(CC)CC)cc2)cc1 | inactive
Cc1cc(C)c(C)c(S(=O)(=O)N(C)C2CCS(=O)(=O)C2)c1C (configuration not stated) | inactive
O=c1oc2cc(O)c(Cl)cc2c2c1CCCC2 | inactive
CC(C)(C)c1cnnn1-c1ccc([N+](=O)[O-])cc1 | inactive
COc1ccccc1OCCOCCOc1ccccc1OC | inactive
Nc1scc[n+]1Cc1cccc2cccnc12 | inactive
Cc1ccc(C2=Nn3cc(-c4ccccc4)nc3SC2)cc1 | inactive
COc1cc(/C=N/OCc2ccc([N+](=O)[O-])cc2)ccc1OC(F)F | inactive [setting not given]
CCOC(=O)C1=C(C)NC2=C(C(=O)CC(C)(C)C2)C1C (configuration not stated) | inactive
CC(N=C1NS(=O)(=O)c2ccccc21)C(=O)OC1CCOC1=O (configuration not stated) | inactive
Nc1c(Cl)cc(NC(=S)Nc2ccc(SC(F)F)cc2)cc1Cl | inactive
